Assay results taken from the supplement of paper PMC9262897, “Low-cost anti-mycobacterial drug discovery using engineered E. coli” (Nature Communications, 2022).
Structures can show the parent of a compound that is named as a salt. ± gives the standard deviation of the averaged measurements.

Test system: E. coli TESEC Mtb Alr
Experiment: growth (OD600 after 10 h); higher = more growth (less inhibition)
Conditions: compound 0.1 mM
Description: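 TESEC Mtb Alr E. coli, or the Alr+ wild-type control, in 384-well plates with Prestwick library compounds at 0.1 mM and 1% DMSO, across arabinose induction levels of 1E3 to 1E7 nM. Growth is read as OD600 after 10 h at 37 °C in triplicate biological replicates.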

[1] = arabinose 1000 nM, raw OD600 reference: median of DMSO wells 0.294, cell-free background 0.041
[2] = arabinose 10000 nM, raw OD600 reference: median of DMSO wells 0.264, cell-free background 0.041
[3] = arabinose 100000 nM, raw OD600 reference: median of DMSO wells 0.201, cell-free background 0.041
[4] = arabinose 1000000 nM, raw OD600 reference: median of DMSO wells 0.193, cell-free background 0.041
[5] = arabinose 10000000 nM, raw OD600 reference: median of DMSO wells 0.146, cell-free background 0.041

| SMILES | growth [1] | growth [2] | growth [3] | growth [4] | growth [5] |
| --- | --- | --- | --- | --- | --- |
| C[C@@H](O)[C@H]1C(=O)N2C(C(=O)O)=C(SCCNC=N)C[C@H]12 [Imipenem] | 0.282 ± 0.0094 | 0.269 ± 0.0053 | 0.202 ± 0.035 | 0.174 ± 0.0056 | 0.136 ± 0.0047 |
| Cc1cccc(C)c1NC(=O)CN1CCN(CCCC(c2ccc(F)cc2)c2ccc(F)cc2)CC1 [Lidoflazine] | 0.311 ± 0.0035 | 0.263 ± 0.0048 | 0.223 ± 0.018 | 0.174 ± 0.0022 | 0.163 ± 0.0025 |
| O=C1OCCN1/N=C/c1ccc([N+](=O)[O-])o1 [Furazolidone] | 0.041 ± 0.00078 | 0.04053 ± 0.00021 | 0.0418 ± 0.00065 | 0.03987 ± 0.00012 | 0.0412 ± 0.0008 |
| CCCNC(C)C(=O)Nc1c(C)csc1C(=O)OC (stereo not given) [Articaine hydrochloride] | 0.3163 ± 0.0008 | 0.266 ± 0.0049 | 0.213 ± 0.013 | 0.162 ± 0.0036 | 0.147 ± 0.0054 |
| NS(=O)(=O)c1cc(C2(O)NC(=O)c3ccccc32)ccc1Cl (stereo not given) [Chlorthalidone] | 0.285 ± 0.012 | 0.255 ± 0.0039 | 0.193 ± 0.0099 | 0.168 ± 0.003 | 0.144 ± 0.0027 |
| Clc1ccc2nsnc2c1NC1=NCCN1 [Tizanidine HCl] | 0.287 ± 0.017 | 0.262 ± 0.00087 | 0.193 ± 0.028 | 0.185 ± 0.0059 | 0.142 ± 0.0064 |
| COC(=O)Nc1nc2cc(C(=O)c3ccccc3)ccc2[nH]1 [Mebendazole] | 0.245 ± 0.021 | 0.269 ± 0.0042 | 0.189 ± 0.011 | 0.168 ± 0.0043 | 0.159 ± 0.0019 |
| O=C(Nc1ccc([N+](=O)[O-])cc1Cl)c1cc(Cl)ccc1O [Niclosamide] | 0.0406 ± 0.001 | 0.0492 ± 0.0021 | 0.0408 ± 0.0001 | 0.03973 ± 0.00035 | 0.0404 ± 0.00042 |
